Results: PubChem BioAssay (Tox21)
Records with an inconclusive call do not appear. A call without a number means that no potency is given here. Where a structure was tested more than once in an assay, its records may differ in their call. The source made the active and inactive calls. Unless noted, the call rests on the fitted dose curve; in most records, active means well fitted curve in the direction sought with a large enough effect in the repeat runs; inconclusive means weak or mixed curves; inactive means no such curve, though single readings can be large; an effect the other way counts as inactive or inconclusive.

Assays:
[1] = qHTS assay to identify small molecule agonists of H2AX (AID 1224845; active means well fitted activation curve with a large enough effect in the signal ratio in the repeat runs, not every such curve was filed as active; the % refers to the signal ratio)
In short: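 Wild-type CHO-K1 cells, plated overnight, exposed 3hr at 37C to 15 concentrations (0.76% DMSO final). Lysed, then HTRF anti-pH2AX (S139) cryptate and anti-H2AX-d2 antibodies, 24 hr room temperature; 665/620 nm emission read.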

[2] = qHTS assay to identify small molecule agonists of the hypoxia (HIF-1) signaling pathway (AID 1224846; active means well fitted activation curve with a large enough effect in the signal ratio in the repeat runs, not every such curve was filed as active; the % refers to the signal ratio)
In short: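 Reporter induction in HRE-bla ME-180 cells is taken as agonism: cells sit 5 hrs after plating, receive compounds or DMSO only, incubate 17 hrs at 37C under 5% CO2, and are loaded with CCF4-AM for beta-lactamase FRET measurement.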

[3] = qHTS assay to identify small molecule agonists of H2AX - cell viability counter screen (AID 1224847; calls by dose curve; further: nearly all actives have a fitted effect of over 30% in size; further: potency means the concentration at half of the fitted maximal effect; on activity change, negative = cytotoxicity: top concentration of the series differs between compounds)
In short: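 We seed wild-type CHO-K1 cells overnight, treat them for 3 hr at 37C with compounds in 15-concentration series, and quantify remaining viability by CellTiter-Glo luminescence.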

[4] = qHTS RealTime-Glo MT Cell Viability Assay in HepG2 cells - 24 hour (AID 1224867); further: nearly all actives have a fitted effect of over 50% in size
In short: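 Compound treatment began 5 h after plating HepG2 cells (600/well) with NanoLuc luciferase and prosubstrate. Plates stayed at 37 C for 40 h; luminescence was captured at six time points, 0 h through 40 h.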

[5] = qHTS RealTime-Glo MT Cell Viability Assay in HEK293 cells - 32 hour (AID 1224868); further: nearly all actives have a fitted effect of over 50% in size; further: potency means the concentration at half of the fitted maximal effect; on activity change, negative = cytotoxic: top concentration of the series differs between compounds
In short: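 Quantitative high-throughput screen of the Tox21 10K library in HEK293: cells and RealTime-Glo reagents plated together, compound added at 5 h, luminescence monitored through 40 h at 37 C.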

[6] = A CellTox Green Cytotoxicity Assay to monitor cytotoxicity in HEK293 cells - 40 hour (AID 1224871); further: nearly all actives have a fitted effect of over 45% in size
In short: (§1)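 Tox21 screen in HEK293: membrane-impermeant cyanine dye fluoresces on binding dead-cell DNA; compound pinned 5 h post-seeding, plates held at 37 C, signal read repeatedly through 40 h.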

[7] = qHTS RealTime-Glo MT Cell Viability Assay in HepG2 cells - 40 hour (AID 1224870); further: nearly all actives have a fitted effect of over 50% in size
In short: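 HepG2 cells (600/well) mixed with RealTime-Glo MT reagent, settled 5 h at 37 C/5% CO2 before compound addition. Nonlytic NanoLuc luminescence from viable-cell prosubstrate reduction read repeatedly during 40 h treatment at 37 C.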

[8] = A CellTox Green Cytotoxicity Assay to monitor cytotoxicity in HEK293 cells - 0 hour (AID 1224869); further: nearly all actives have a fitted effect of over 50% in size
In short: as §1

[9] = qHTS assay to identify small molecule antagonists of the estrogen related receptor (ERR) signaling pathway from Tox21 library (AID 1224848); further: nearly all actives have a fitted effect of over 50% in size
In short: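 Quantitative high-throughput format: ERR reporter cells (2,000/well) pre-incubated 6 h, treated 18 h at 37 C with compounds in DMSO alongside positive and negative controls, then read by ONE-Glo luminescence.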

[10] = qHTS assay to identify small molecule agonists of the estrogen related receptor (ERR) signaling pathway from Tox21 library (AID 1224849; calls by dose curve; further: nearly all actives have a fitted effect of over 15% in size); conditions: ERR reporter cell line, ONE-Glo luciferase, 18 h; at 92.4 µM (top of the series) unless noted
In short: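 Tox21 compounds tested for ERR agonism in an NTP reporter cell line: 18 h treatment at 37 C, then ONE-Glo luminescence.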

Compound: C/C(=N\NC(=O)Nc1cc(F)cc(F)c1)c1ncccc1C(=O)O
- outcome [1]: inactive
- outcome [2]: inactive
- Potency [3]: inactive
- Potency [4]: inactive
- Potency [5]: inactive
- Potency [6]: inactive

Compound: C=CCC1(C(C)CC)C(=O)NC(=O)NC1=O (configuration not stated)
- outcome [1]: inactive
- outcome [2]: inactive
- Potency [3]: inactive
- Potency [4]: inactive
- Potency [5]: inactive
- Potency [7]: inactive
- Potency [6]: inactive

Compound: O=CCCl
- outcome [1]: inactive
- outcome [2]: inactive
- Potency [3]: inactive
- Potency [4]: inactive
- Potency [5]: inactive
- outcome [8]: inactive
- Potency [7]: inactive
- Potency [6]: inactive

Compound: Cc1cccc2sc3nncn3c12
- outcome [1]: inactive
- outcome [2]: inactive
- Potency [3]: inactive
- Potency [4]: inactive
- Potency [5]: inactive
- outcome [8]: inactive
- Potency [7]: inactive
- Potency [6]: inactive

Compound: O=C(O)c1c(Cl)ccc2cc(Cl)cnc12
- outcome [1]: inactive
- outcome [2]: inactive
- Potency [3]: inactive
- Potency [4]: inactive
- Potency [5]: inactive
- Potency [7]: inactive
- Potency [6]: inactive

Compound: Cn1c(N)nc2c3cccnc3ccc21
- outcome [1]: inactive
- outcome [2]: inactive
- Potency [3]: inactive
- Potency [4]: inactive
- Potency [5]: inactive
- Potency [7]: inactive
- Potency [6]: inactive

Compound: CCCCCCC(=O)CCCCCC/C=C/C[C@@H](O)[C@H](O)[C@@](N)(CO)C(=O)O
- activation (H2AX phosphorylation) [1]: -0.061% [at 31.6 µM] (inactive)
- activation [2]: -0.0517% [at 15.8 µM] (inactive)
- activity change, negative = cytotoxicity [3]: -0.19% [at 31.6 µM] (inactive)
- activity change, negative = cytotoxicity [4]: 0.745% [at 15.8 µM] (inactive)
- activity change, negative = cytotoxic [5]: 2.61% [at 15.8 µM] (inactive)
- cytotoxicity [8]: 0.947% [at 15.8 µM] (inactive)
- activity change, negative = cytotoxic [7]: 0.839% [at 15.8 µM] (inactive)
- cytotoxicity increase [6]: -5.02% [at 15.8 µM] (inactive)

Compound: C[C@H]1CCCC(=O)CCC/C=C/c2cc(O)cc(O)c2C(=O)O1
- outcome [1]: inactive
- outcome [2]: inactive
- Potency [3]: 86.5 µM (active) and inactive
- Potency [4]: inactive
- Potency [5]: 21.1 µM (active)
- Potency [7]: inactive
- Potency [6]: inactive

Compound: CCOP(=O)(CN(CCO)CCO)OCC
- outcome [1]: inactive
- outcome [2]: inactive
- Potency [3]: inactive
- Potency [4]: inactive
- outcome [8]: inactive
- Potency [7]: inactive
- Potency [6]: inactive

Compound: CNC(=O)O/N=C(/CSC)C(C)(C)C
- outcome [1]: inactive
- outcome [2]: inactive
- Potency [3]: inactive
- Potency [4]: inactive
- Potency [5]: inactive
- outcome [8]: inactive
- Potency [7]: inactive
- Potency [6]: inactive

Compound: CCN[C@@H](C)Cc1cccc(C(F)(F)F)c1
- outcome [1]: inactive
- outcome [2]: inactive
- Potency [3]: inactive
- Potency [4]: inactive
- Potency [5]: inactive
- outcome [8]: inactive
- Potency [7]: inactive
- Potency [6]: inactive

Compound: CC(=NC#N)N(C)Cc1ccc(Cl)nc1
- outcome [1]: inactive
- outcome [2]: inactive
- Potency [3]: inactive
- Potency [4]: inactive
- Potency [5]: inactive
- outcome [8]: inactive
- Potency [7]: inactive
- Potency [6]: inactive

Compound: COP(=O)(O)OC
- outcome [1]: inactive
- outcome [2]: inactive
- Potency [3]: inactive
- Potency [4]: inactive
- outcome [8]: inactive
- Potency [7]: inactive
- Potency [6]: inactive

Compound: ClCCCCCCCl
- outcome [1]: inactive
- outcome [2]: inactive
- Potency [3]: inactive
- Potency [4]: inactive
- Potency [5]: inactive
- outcome [8]: inactive
- Potency [7]: inactive
- Potency [6]: inactive

Compound: CS(=O)(=O)Cl
- outcome [1]: inactive
- outcome [2]: inactive
- Potency [3]: inactive
- Potency [4]: inactive
- Potency [5]: inactive
- outcome [8]: inactive
- Potency [6]: inactive

Compound: COC(=O)c1ccc(CBr)cc1
- outcome [1]: inactive
- outcome [2]: inactive
- Potency [3]: inactive
- Potency [4]: inactive
- Potency [5]: inactive
- outcome [8]: inactive
- Potency [7]: inactive
- Potency [6]: inactive

Compound: CC(C)[C@]12CC(=O)[C@H](C)[C@H]1C2
- outcome [1]: inactive
- outcome [2]: inactive
- Potency [3]: inactive
- Potency [4]: inactive
- Potency [5]: inactive
- Potency [7]: inactive
- Potency [6]: inactive

Compound: CC(C)C(C)(N)C#N (configuration not stated)
- outcome [1]: inactive
- outcome [2]: inactive
- Potency [3]: inactive
- Potency [4]: inactive
- Potency [5]: inactive
- Potency [7]: inactive
- Potency [6]: inactive

Compound: CCOC(=O)CC(SP(=S)(OC)OC)C(=O)OCC (configuration not stated)
- outcome [1]: inactive
- outcome [2]: inactive
- Potency [3]: inactive
- Potency [4]: inactive
- Potency [5]: inactive
- outcome [8]: inactive
- Potency [7]: inactive
- Potency [6]: inactive

Compound: CCOC(=O)c1ncn2c1CN(C)C(=O)c1c(I)cccc1-2
- outcome [1]: inactive
- outcome [2]: inactive
- Potency [3]: inactive
- Potency [4]: inactive
- Potency [5]: inactive
- Potency [7]: inactive
- Potency [6]: inactive

Compound: N=C(N)[Se]
- outcome [1]: inactive
- outcome [2]: inactive
- Potency [3]: inactive
- Potency [4]: inactive
- Potency [5]: inactive
- outcome [8]: inactive
- Potency [6]: inactive

Compound: CCOc1cc(OP(=S)(OC)OC)nc(CC)n1
- outcome [1]: inactive
- outcome [2]: inactive
- Potency [3]: inactive
- Potency [4]: inactive
- Potency [5]: inactive
- Potency [6]: inactive

Compound: CCOC(=O)NC(C)(C)Cc1ccc(Cl)cc1
- outcome [1]: inactive
- outcome [2]: inactive
- Potency [3]: inactive
- Potency [4]: inactive
- Potency [5]: inactive
- Potency [7]: inactive

Compound: O=C(Cl)C(Cl)Cl
- outcome [1]: inactive
- outcome [2]: inactive
- Potency [3]: inactive
- Potency [4]: inactive
- Potency [5]: inactive
- outcome [8]: inactive
- Potency [6]: inactive

Compound: CC(C)(C)C(=O)Cl
- outcome [1]: inactive
- outcome [2]: inactive
- Potency [3]: inactive
- Potency [4]: inactive
- Potency [5]: inactive
- outcome [8]: inactive
- Potency [6]: inactive

Compound: OCC(Cl)CCl (configuration not stated)
- outcome [1]: inactive
- outcome [2]: inactive
- Potency [3]: inactive
- Potency [4]: inactive
- Potency [5]: inactive
- outcome [8]: inactive
- Potency [7]: inactive
- Potency [6]: inactive

Compound: O=C(Cl)CCl
- outcome [1]: inactive
- outcome [2]: inactive
- Potency [3]: inactive
- Potency [4]: inactive
- Potency [5]: inactive
- outcome [8]: inactive
- Potency [7]: inactive
- Potency [6]: inactive

Compound: CCOC(=O)COc1ccc(Cl)cc1Cl
- outcome [1]: inactive
- outcome [2]: inactive
- Potency [3]: inactive
- Potency [4]: inactive
- Potency [5]: inactive
- Potency [7]: inactive
- Potency [6]: inactive

Compound: [P]#[In]
- outcome [1]: inactive
- outcome [2]: inactive
- Potency [9]: inactive
- activity change, positive = activation [10]: 3.59% (inactive)
- Potency [4]: inactive
- Potency [5]: inactive
- Potency [7]: inactive
- Potency [6]: inactive

Compound: C=CCCC#N
- outcome [1]: inactive
- outcome [2]: inactive
- Potency [3]: inactive
- Potency [4]: inactive
- outcome [8]: inactive
- Potency [6]: inactive

Compound: C=CCN1CC[C@]23CCCC[C@H]2[C@H]1Cc1ccc(O)cc13
- outcome [1]: inactive
- Potency [3]: inactive
- Potency [9]: inactive
- activity change, positive = activation [10]: 5.12% [at 42.5 µM] (inactive)
- Potency [4]: inactive
- Potency [5]: inactive
- outcome [8]: inactive
- Potency [7]: inactive
- Potency [6]: inactive
